# Source: the supplement of paper PMC8728848
# About 410 targets per protein were measured; listed, in parts, are those with the strongest signals and a random draw of the rest.
# What was measured:
# Assay in all cases: glycan array binding signal (z-score within array); higher = stronger binding
# Details in all cases: glycan notation: IUPAC condensed, linker removed
# [1] = target: Fuc(a1-2)Gal(b1-4)GlcNAc(b1-3)Gal(b1-4)GlcNAc
# How it was run: (§1)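 Columns mapping to the same glycan were averaged after glycan names were converted to IUPAC-condensed notation. The data come from 3228 arrays in the Consortium for Functional Glycomics database, limited to those with an available protein sequence. Binding is reported as a within-array Z-score averaged across arrays of one protein sequence and across linkers.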
# [2] = target: Fuc(a1-2)Gal(b1-4)GlcNAc(b1-3)Gal(b1-4)GlcNAc(b1-2)Man(a1-3)[Fuc(a1-2)Gal(b1-4)GlcNAc(b1-3)Gal(b1-4)GlcNAc(b1-2)Man(a1-6)]Man(b1-4)GlcNAc(b1-4)GlcNAc
# How it was run: as §1
# [3] = target: Fuc(a1-2)Gal(b1-4)[Fuc(a1-3)]GlcNAc
# How it was run: as §1
# [4] = target: Fuc(a1-2)Gal(b1-4)[Fuc(a1-3)]GlcNAc(b1-2)Man(a1-3)[Fuc(a1-2)Gal(b1-4)[Fuc(a1-3)]GlcNAc(b1-2)Man(a1-6)]Man(b1-4)GlcNAc(b1-4)[Fuc(a1-6)]GlcNAc
# How it was run: as §1
# [5] = target: Fuc(a1-2)Gal(b1-4)[Fuc(a1-3)]GlcNAc(b1-2)[Fuc(a1-2)Gal(b1-4)[Fuc(a1-3)]GlcNAc(b1-4)]Man(a1-3)[Fuc(a1-2)Gal(b1-4)[Fuc(a1-3)]GlcNAc(b1-2)Man(a1-6)]Man(b1-4)GlcNAc(b1-4)GlcNAc
# How it was run: as §1
# [6] = target: Fuc(a1-2)Gal(b1-4)[Fuc(a1-3)]GlcNAc(b1-3)GalNAc
# How it was run: as §1
# [7] = target: Fuc(a1-2)Gal(b1-4)[Fuc(a1-3)]GlcNAc(b1-3)[Neu5Ac(a2-6)Gal(b1-4)GlcNAc(b1-6)]Gal(b1-4)Glc
# How it was run: as §1
# [8] = target: Fuc(a1-2)Gal6S(b1-4)Glc6S
# How it was run: as §1
# [9] = target: Fuc(a1-2)[Gal(a1-3)]Gal(b1-4)GlcNAc(b1-2)Man(a1-3)[Fuc(a1-2)[Gal(a1-3)]Gal(b1-4)GlcNAc(b1-2)Man(a1-6)]Man(b1-4)GlcNAc(b1-4)GlcNAc
# How it was run: as §1
# [10] = target: Fuc(a1-2)[Gal(a1-3)]Gal(b1-4)[Fuc(a1-3)]GlcNAc(b1-3)GalNAc
# How it was run: as §1
# [11] = target: Fuc(a1-2)[GalNAc(a1-3)]Gal(b1-3)GlcNAc
# How it was run: as §1
# [12] = target: Fuc(a1-2)[GalNAc(a1-3)]Gal(b1-3)GlcNAc(b1-2)Man(a1-3)[Fuc(a1-2)[GalNAc(a1-3)]Gal(b1-3)GlcNAc(b1-2)Man(a1-6)]Man(b1-4)GlcNAc(b1-4)[Fuc(a1-6)]GlcNAc
# How it was run: as §1
# [13] = target: Fuc(a1-2)[GalNAc(a1-3)]Gal(b1-4)GlcNAc(b1-3)Gal(b1-4)GlcNAc
# How it was run: as §1
# [14] = target: Fuc(a1-2)[GalNAc(a1-3)]Gal(b1-4)[Fuc(a1-3)]GlcNAc(b1-3)GalNAc
# How it was run: as §1
# [15] = target: Fuc(a1-3)[GalNAc(b1-4)]GlcNAc
# How it was run: as §1
# [16] = target: Gal(a1-3)Gal(b1-3)[Fuc(a1-4)]GlcNAc(b1-2)Man(a1-3)[Gal(a1-3)Gal(b1-3)[Fuc(a1-4)]GlcNAc(b1-2)Man(a1-6)]Man(b1-4)GlcNAc(b1-4)GlcNAc
# How it was run: as §1
# Gal(b1-3)Gal(b1-4)GlcNAc = target: Gal(b1-3)Gal(b1-4)GlcNAc
# How it was run: as §1
# Gal(b1-3)GalNAc = target: Gal(b1-3)GalNAc
# How it was run: as §1
# [17] = target: Gal(b1-3)GalNAc(a1-3)[Fuc(a1-2)]Gal(b1-4)Glc
# How it was run: as §1
# [18] = target: Gal(b1-3)GalNAc(a1-3)[Fuc(a1-2)]Gal(b1-4)GlcNAc
# How it was run: as §1
# Gal(b1-3)GalNAc(b1-3)Gal = target: Gal(b1-3)GalNAc(b1-3)Gal
# How it was run: as §1
# [19] = target: Gal(b1-3)GalNAc(b1-3)Gal(a1-4)Gal(b1-4)Glc
# How it was run: as §1
# [20] = target: Gal(b1-3)GalNAc(b1-4)Gal(b1-4)Glc
# How it was run: as §1
# [21] = target: Gal(b1-3)GalNAc(b1-4)[Neu5Ac(a2-3)]Gal(b1-4)Glc
# How it was run: as §1
# Gal(b1-3)GlcNAc = target: Gal(b1-3)GlcNAc
# How it was run: as §1
# [22] = target: Gal(b1-3)[Fuc(a1-4)]GlcNAc
# How it was run: as §1
# [23] = target: Gal(b1-3)[Neu5Ac(a2-6)]GalNAc
# How it was run: as §1
# [24] = target: Gal(b1-3)[Neu5Ac(b2-6)]GalNAc
# How it was run: as §1
# [25] = target: Gal(b1-4)GalNAc(b1-3)[Fuc(a1-2)]Gal(b1-4)GlcNAc
# How it was run: as §1
# [26] = target: Gal(b1-4)GlcNAc(b1-2)[Gal(b1-4)GlcNAc(b1-6)]Man(a1-6)[Gal(b1-4)GlcNAc(b1-2)Man(a1-3)]Man(b1-4)GlcNAc(b1-4)[Fuc(a1-6)]GlcNAc
# How it was run: as §1
# [27] = target: Gal(b1-4)GlcNAc(b1-3)Gal(b1-4)GlcNAc(b1-2)[Gal(b1-4)GlcNAc(b1-3)Gal(b1-4)GlcNAc(b1-6)]Man(a1-6)[Gal(b1-4)GlcNAc(b1-3)Gal(b1-4)GlcNAc(b1-2)Man(a1-3)]Man(b1-4)GlcNAc(b1-4)[Fuc(a1-6)]GlcNAc
# How it was run: as §1
# GalNAc(b1-3)GlcNAc = target: GalNAc(b1-3)GlcNAc
# How it was run: as §1
# GalNAc3S(b1-4)GlcNAc = target: GalNAc3S(b1-4)GlcNAc
# How it was run: as §1
# Glc(b1-4)Glc = target: Glc(b1-4)Glc
# How it was run: as §1
# [28] = target: GlcNAc(a1-3)Gal(b1-4)GlcNAc
# How it was run: as §1
# [29] = target: GlcNAc(b1-2)[GlcNAc(b1-4)]Man(a1-3)[GlcNAc(b1-4)][GlcNAc(b1-2)[GlcNAc(b1-6)]Man(a1-6)]Man(b1-4)GlcNAc(b1-4)[Fuc(a1-6)]GlcNAc
# How it was run: as §1
# [30] = target: GlcNAc(b1-3)Gal(b1-4)GlcNAc(b1-3)Gal(b1-4)GlcNAc(b1-2)Man(a1-3)[GlcNAc(b1-3)Gal(b1-4)GlcNAc(b1-3)Gal(b1-4)GlcNAc(b1-2)Man(a1-6)]Man(b1-4)GlcNAc(b1-4)[Fuc(a1-6)]GlcNAc
# How it was run: as §1
# [31] = target: GlcNAc(b1-3)[GlcNAc(b1-6)]GalNAc
# How it was run: as §1
# Kdn(a2-6)Gal(b1-4)GlcNAc = target: Kdn(a2-6)Gal(b1-4)GlcNAc
# How it was run: as §1
# [32] = target: Man(a1-2)Man(a1-3)[Man(a1-6)]Man(a1-6)[Man(a1-2)Man(a1-3)]Man(b1-4)GlcNAc(b1-4)GlcNAc
# How it was run: as §1
# [33] = target: Man(a1-3)[Man(a1-6)]Man(a1-6)[Man(a1-3)]Man(b1-4)GlcNAc(b1-4)GlcNAc
# How it was run: as §1
# [34] = target: Neu5Ac(a2-3)Gal(b1-3)GalNAc6S
# How it was run: as §1
# [35] = target: Neu5Ac(a2-3)Gal(b1-3)GlcNAc(b1-4)Gal(b1-4)Glc
# How it was run: as §1
# [36] = target: Neu5Ac(a2-3)Gal(b1-3)GlcNAc(b1-6)GalNAc
# How it was run: as §1
# Neu5Ac(a2-3)Gal(b1-4)Glc = target: Neu5Ac(a2-3)Gal(b1-4)Glc
# How it was run: as §1
# [37] = target: Neu5Ac(a2-3)Gal(b1-4)GlcNAc(b1-2)[Neu5Ac(a2-3)Gal(b1-4)GlcNAc(b1-4)]Man(a1-3)[GlcNAc(b1-4)][Neu5Ac(a2-3)Gal(b1-4)GlcNAc(b1-4)Man(a1-6)]Man(b1-4)GlcNAc(b1-4)GlcNAc
# How it was run: as §1
# [38] = target: Neu5Ac(a2-3)Gal(b1-4)GlcNAc(b1-3)Gal
# How it was run: as §1
# [39] = target: Neu5Ac(a2-3)Gal(b1-4)GlcNAc(b1-3)Gal(b1-4)GlcNAc(b1-3)Gal(b1-4)GlcNAc
# How it was run: as §1
# Neu5Ac(a2-3)GalNAc = target: Neu5Ac(a2-3)GalNAc
# How it was run: as §1
# [40] = target: Neu5Ac(a2-6)Gal(b1-4)GlcNAc(b1-2)Man(a1-3)[Gal(b1-4)GlcNAc(b1-2)Man(a1-6)]Man(b1-4)GlcNAc(b1-4)GlcNAc
# How it was run: as §1
# [41] = target: Neu5Ac(a2-6)GalNAc(b1-4)GlcNAc6S
# How it was run: as §1
# [42] = target: Neu5Ac(a2-8)Neu5Ac(a2-3)[Gal(b1-3)GalNAc(b1-4)]Gal(b1-4)Glc
# How it was run: as §1
# [43] = target: Neu5Ac(a2-8)Neu5Ac(a2-8)Neu5Ac
# How it was run: as §1
# Neu5Gc(a2-6)GalNAc = target: Neu5Gc(a2-6)GalNAc
# How it was run: as §1
binder,measurement,setting,value
"Epa3 (Candida glabrata), Q6VBI8_CANGB (protein) MGSSHHHHHHSSGLVPRGSHMNDLGFSLFEKRELSSQNPFGYPIGCSPQDVAIIPGLTMELYSYPIVSGTPPNCYDASYVDPEYPRTGYLKRKMVGKSTGVTGNLNYKYSVEKACMVKYGNLPAGYNYNEPLTVSNFTMILYGYFKAQTTGLHTFFVNADDLLYINFGAGNAFDCCKREDSKTKLGEYVAYDIWHVDSSKNKVSLFLEKDLYYPIRMFFNNIGKDSSLDLSFSVNGATDQISDFSGYLYSVPDQPDTCPAHIGYDTTCR",glycan array binding signal (z-score),[1],-0.314
same,glycan array binding signal (z-score),[2],0.01
same,glycan array binding signal (z-score),[3],-0.32
same,glycan array binding signal (z-score),[4],0.042
same,glycan array binding signal (z-score),[5],0.047
same,glycan array binding signal (z-score),[6],0.718
same,glycan array binding signal (z-score),[7],-0.262
same,glycan array binding signal (z-score),[8],0.004
same,glycan array binding signal (z-score),[9],-0.263
same,glycan array binding signal (z-score),[10],0.123
same,glycan array binding signal (z-score),[11],-0.201
same,glycan array binding signal (z-score),[12],-0.205
same,glycan array binding signal (z-score),[13],-0.246
same,glycan array binding signal (z-score),[14],2.94
same,glycan array binding signal (z-score),[15],0.843
same,glycan array binding signal (z-score),[16],-0.23
same,glycan array binding signal (z-score),Gal(b1-3)Gal(b1-4)GlcNAc,3.61
same,glycan array binding signal (z-score),Gal(b1-3)GalNAc,2.99
same,glycan array binding signal (z-score),[17],3.57
same,glycan array binding signal (z-score),[18],3.87
same,glycan array binding signal (z-score),Gal(b1-3)GalNAc(b1-3)Gal,8.62
same,glycan array binding signal (z-score),[19],3.07
same,glycan array binding signal (z-score),[20],17
same,glycan array binding signal (z-score),[21],2.86
same,glycan array binding signal (z-score),Gal(b1-3)GlcNAc,-0.202
same,glycan array binding signal (z-score),[22],-0.142
same,glycan array binding signal (z-score),[23],4.98
same,glycan array binding signal (z-score),[24],0.622
same,glycan array binding signal (z-score),[25],-0.192
same,glycan array binding signal (z-score),[26],-0.134
same,glycan array binding signal (z-score),[27],0.064
same,glycan array binding signal (z-score),GalNAc(b1-3)GlcNAc,-0.122
same,glycan array binding signal (z-score),GalNAc3S(b1-4)GlcNAc,-0.277
same,glycan array binding signal (z-score),Glc(b1-4)Glc,-0.201
same,glycan array binding signal (z-score),[28],-0.2
same,glycan array binding signal (z-score),[29],-0.314
same,glycan array binding signal (z-score),[30],0.201
same,glycan array binding signal (z-score),[31],-0.176
same,glycan array binding signal (z-score),Kdn(a2-6)Gal(b1-4)GlcNAc,-0.334
same,glycan array binding signal (z-score),[32],-0.175
same,glycan array binding signal (z-score),[33],-0.086
same,glycan array binding signal (z-score),[34],-0.264
same,glycan array binding signal (z-score),[35],0.022
same,glycan array binding signal (z-score),[36],-0.336
same,glycan array binding signal (z-score),Neu5Ac(a2-3)Gal(b1-4)Glc,-0.174
same,glycan array binding signal (z-score),[37],-0.312
same,glycan array binding signal (z-score),[38],-0.282
same,glycan array binding signal (z-score),[39],-0.435
same,glycan array binding signal (z-score),Neu5Ac(a2-3)GalNAc,-0.308
same,glycan array binding signal (z-score),[40],-0.331
same,glycan array binding signal (z-score),[41],-0.236
same,glycan array binding signal (z-score),[42],2.2
same,glycan array binding signal (z-score),[43],-0.342
same,glycan array binding signal (z-score),Neu5Gc(a2-6)GalNAc,-0.066
